{
  "source": "paper PMC4336329",
  "about": "(PLoS ONE, 2015)",
  "note": "Among all 310,000 compounds or so, about 14,000 (4.5%) showed an effect of 50% or more. Effects have a minus sign here. For the sample, strong results were picked, then their nearest neighbours and some compounds at random.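 Also: peak tail current of the secondary pulse compared with the same well before compound.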",
  "data": [
    {"biological_target": "human ether-à-go-go-related gene (hERG) potassium channel (human, UniProt Q12809)", "sequence (Q12809 whole entry, looked up)": "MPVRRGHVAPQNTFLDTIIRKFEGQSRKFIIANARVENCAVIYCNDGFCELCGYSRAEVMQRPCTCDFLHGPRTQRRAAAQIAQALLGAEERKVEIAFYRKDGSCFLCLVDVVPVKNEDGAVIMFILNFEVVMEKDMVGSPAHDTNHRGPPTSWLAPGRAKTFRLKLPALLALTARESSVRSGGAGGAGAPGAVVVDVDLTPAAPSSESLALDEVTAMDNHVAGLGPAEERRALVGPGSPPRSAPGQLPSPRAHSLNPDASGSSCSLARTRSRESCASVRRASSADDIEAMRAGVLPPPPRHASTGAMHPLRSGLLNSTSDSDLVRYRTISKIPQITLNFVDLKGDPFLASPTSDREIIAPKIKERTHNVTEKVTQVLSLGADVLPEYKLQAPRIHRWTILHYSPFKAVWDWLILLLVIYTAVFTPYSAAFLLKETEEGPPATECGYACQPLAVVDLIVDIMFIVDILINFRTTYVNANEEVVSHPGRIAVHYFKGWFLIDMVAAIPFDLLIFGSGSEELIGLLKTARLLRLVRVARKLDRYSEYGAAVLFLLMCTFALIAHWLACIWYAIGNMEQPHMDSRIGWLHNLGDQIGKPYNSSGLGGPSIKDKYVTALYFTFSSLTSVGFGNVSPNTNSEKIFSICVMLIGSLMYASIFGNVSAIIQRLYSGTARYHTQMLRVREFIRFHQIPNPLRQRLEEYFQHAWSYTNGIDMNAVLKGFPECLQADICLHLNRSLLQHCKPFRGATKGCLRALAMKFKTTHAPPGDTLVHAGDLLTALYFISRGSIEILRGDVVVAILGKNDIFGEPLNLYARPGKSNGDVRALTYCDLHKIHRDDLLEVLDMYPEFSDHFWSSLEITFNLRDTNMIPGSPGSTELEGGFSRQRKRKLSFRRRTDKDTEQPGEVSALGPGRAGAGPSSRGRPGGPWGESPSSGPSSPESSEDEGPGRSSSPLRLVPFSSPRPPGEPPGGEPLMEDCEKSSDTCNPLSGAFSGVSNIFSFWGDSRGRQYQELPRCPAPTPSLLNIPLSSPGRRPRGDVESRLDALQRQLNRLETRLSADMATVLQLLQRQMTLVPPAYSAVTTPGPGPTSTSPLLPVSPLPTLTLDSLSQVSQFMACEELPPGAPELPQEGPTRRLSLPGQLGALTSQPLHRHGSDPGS", "experiment": "primary screen, population patch clamp on CHO cells stably expressing hERG; higher = less effect of the substance", "experimental": "Briefly, Chinese hamster ovary (CHO) cells stably expressing the hERG channel were dislodged from tissue culture flasks and dispensed into PPC plates. […] During the recording, background leak currents were estimated by a 100 ms step to -80 mV from an initial holding potential of -70 mV and subtracted from the subsequent current measurement. The campaign was conducted in two phases using slight differences in recording protocol. In the first phase, the initial voltage pulse used a 100 ms step to -30 mV from a holding potential of -70 mV, a 2 s conditioning step to +25 mV, and a 2 s test step to -30 mV. During the second phase of the screen, the potential during the conditioning step was raised to +45 mV. In both phases of the campaign, a secondary voltage pulse was applied using the same parameters as the second phase initial pulse. The initial and secondary pulses were applied in the absence of compound, and upon application of 1 μM and 10 μM test concentrations. […]", "units": {"hERG current change (%, negative = inhibition) at 10uM": "%"}, "values": [
      {"smiles": "CC(C)N1CCN(Cc2ccccc2-c2ccco2)CC1CCO", "note": "(centres unmarked)", "hERG current change (%, negative = inhibition) at 10uM": -35.3},
      {"smiles": "C[C@@H](C(=O)O)[C@@H]1C[C@@]1(C)[C@@H](NC(=O)OCc1ccccc1)c1ccccc1", "hERG current change (%, negative = inhibition) at 10uM": 16.8},
      {"smiles": "O=C(CN1CCN(Cc2cccc(F)c2)CC1)NCc1ccccc1", "hERG current change (%, negative = inhibition) at 10uM": -10.4},
      {"smiles": "O=C(O)c1cc(S(=O)(=O)N2CCCCC2)sc1Cl", "hERG current change (%, negative = inhibition) at 10uM": 17},
      {"smiles": "N#Cc1ccccc1Sc1ccccc1C(=O)NCC(c1ccco1)N1CCCCC1", "note": "(centres unmarked)", "hERG current change (%, negative = inhibition) at 10uM": -19},
      {"smiles": "O=C(NCCO)N1c2ccccc2Sc2ccccc21", "hERG current change (%, negative = inhibition) at 10uM": 5.99},
      {"smiles": "O=C1CC(C(=O)N2CCOCC2)C2(CCCCC2)O1", "note": "(centres unmarked)", "hERG current change (%, negative = inhibition) at 10uM": 17.8},
      {"smiles": "COc1ccc(C(=O)NCc2ccccc2OC)cc1", "hERG current change (%, negative = inhibition) at 10uM": -10.3},
      {"smiles": "Cc1ccc(NC(=O)N2CCN(Cc3ccc4c(c3)OCO4)CC2)cc1", "hERG current change (%, negative = inhibition) at 10uM": -33.8},
      {"smiles": "COc1ccc(Br)cc1/C=N/NC(=O)CN1CCN(Cc2ccccc2)CC1", "hERG current change (%, negative = inhibition) at 10uM": -33.1},
      {"smiles": "COc1ccc(-c2nc3ccccc3c(=O)n2CCOc2ccccc2C)cc1", "hERG current change (%, negative = inhibition) at 10uM": 21},
      {"smiles": "O=C(Nc1cccc(Cl)c1)N1CCCC1", "hERG current change (%, negative = inhibition) at 10uM": 5.7},
      {"smiles": "O=S(=O)(c1ccc(F)c(F)c1)N1CCN(Cc2ccc3c(c2)OCO3)CC1", "hERG current change (%, negative = inhibition) at 10uM": -51.4},
      {"smiles": "CN1CCN(c2ccc([N+](=O)[O-])cc2C(=O)c2ccc(Cl)cc2)CC1", "hERG current change (%, negative = inhibition) at 10uM": -67.4},
      {"smiles": "c1coc(CN=C2NC(=NCc3ccco3)c3ccccc32)c1", "hERG current change (%, negative = inhibition) at 10uM": -66.4},
      {"smiles": "COc1ccc(/C=N/Nc2cc(N(C)C)nc(N(C)C)n2)cc1", "hERG current change (%, negative = inhibition) at 10uM": -28.5},
      {"smiles": "COc1ccc(-c2nc(CN3CCN(Cc4cccc(Cl)c4)CC3)c(C)o2)cc1", "hERG current change (%, negative = inhibition) at 10uM": -33.1},
      {"smiles": "C/C(=N\\N1CCN(Cc2ccc(Cl)cc2)CC1)c1ccc(F)cc1", "hERG current change (%, negative = inhibition) at 10uM": -51.6},
      {"smiles": "CCCN1CCCC(C(=O)c2cc(C)c(OC)c(C)c2)C1", "note": "(centres unmarked)", "hERG current change (%, negative = inhibition) at 10uM": -3.65},
      {"smiles": "COc1ccccc1CNC(=O)c1cccc(N(C)C)c1", "hERG current change (%, negative = inhibition) at 10uM": -2.52},
      {"smiles": "Clc1ccc(CSc2nnc(CN3CCOCC3)n2-c2ccccc2)cc1Cl", "hERG current change (%, negative = inhibition) at 10uM": -74.1},
      {"smiles": "O=C(NCc1cccs1)C1CCN(S(=O)(=O)c2cccc3nsnc23)CC1", "hERG current change (%, negative = inhibition) at 10uM": -13.1},
      {"smiles": "OC(COc1cccc2ccccc12)CN1CCN(c2ccccc2Cl)CC1", "note": "(centres unmarked)", "hERG current change (%, negative = inhibition) at 10uM": -50.2},
      {"smiles": "CN(C)c1cccc(N=C2C=C(N3CCOCC3)CC(C)(C)C2)c1", "hERG current change (%, negative = inhibition) at 10uM": -60.5},
      {"smiles": "CC1CC(C)CN(CCCNC(=O)c2ccc3nc(N4CCCCC4)sc3c2)C1", "note": "(centres unmarked)", "hERG current change (%, negative = inhibition) at 10uM": -47.5},
      {"smiles": "Cc1ccc(NC(=O)CSCC(=O)NCc2ccco2)cc1", "hERG current change (%, negative = inhibition) at 10uM": -0.0131},
      {"smiles": "C=CCn1cc(C(=O)NCc2ccco2)c(=O)c2cc(S(=O)(=O)N3CCCCCC3)ccc21", "hERG current change (%, negative = inhibition) at 10uM": -36.4},
      {"smiles": "CC(=O)Nc1ccn(-c2ccccc2)n1", "hERG current change (%, negative = inhibition) at 10uM": 8.89},
      {"smiles": "CC(C)CN(C(=O)Cn1c(C(F)(F)F)nc2ccccc21)C1CCS(=O)(=O)C1", "note": "(centres unmarked)", "hERG current change (%, negative = inhibition) at 10uM": -9.53},
      {"smiles": "CCOc1ccc(NC(=S)N(CCc2ccncc2)C(C)C)cc1", "hERG current change (%, negative = inhibition) at 10uM": -50.6},
      {"smiles": "COc1cc(CN2CC3CC(C2)c2cccc(=O)n2C3)cc(OC)c1OC", "note": "(centres unmarked)", "hERG current change (%, negative = inhibition) at 10uM": -6.41},
      {"smiles": "Cn1nc(NC(=O)C2CCC2C(=O)O)c2c(F)cccc21", "note": "(centres unmarked)", "hERG current change (%, negative = inhibition) at 10uM": -0.347},
      {"smiles": "O=C(COC(=O)/C=C/c1cccc(F)c1)Nc1ccc2[nH]c(=O)[nH]c2c1", "hERG current change (%, negative = inhibition) at 10uM": 9.96},
      {"smiles": "O=C(NCCN1CCOCC1)c1cc(-c2ccc(Br)cc2)on1", "hERG current change (%, negative = inhibition) at 10uM": -22},
      {"smiles": "CC(C)(C)c1csc(NC(=O)c2ccncc2)n1", "hERG current change (%, negative = inhibition) at 10uM": -33.7},
      {"smiles": "CCOc1cc(N2CCOCC2)c(OCC)cc1NC(=O)C1=NN(c2cccc(C)c2)C(=O)CC1", "hERG current change (%, negative = inhibition) at 10uM": -3.8},
      {"smiles": "Cc1ccc(C(=O)CSc2ccccc2C(=O)O)cc1", "hERG current change (%, negative = inhibition) at 10uM": 16.9},
      {"smiles": "COc1ccc(OCC(N)=O)cc1", "hERG current change (%, negative = inhibition) at 10uM": 8.9},
      {"smiles": "N#Cc1nccnc1N1CCN(C(=O)Nc2ccccc2)CC1", "hERG current change (%, negative = inhibition) at 10uM": 5.22},
      {"smiles": "Cc1ccc(-n2ncc3c(NCc4ccccn4)ncnc32)c(C)c1", "hERG current change (%, negative = inhibition) at 10uM": -7.46},
      {"smiles": "CC(=O)N1CCCN(C(=O)c2cc(COc3c(F)cccc3F)on2)CC1", "hERG current change (%, negative = inhibition) at 10uM": 6.58},
      {"smiles": "O=C1CC(c2ccc(F)cc2)CC2=C1C=Nc1ccccc1N2", "note": "(centres unmarked)", "hERG current change (%, negative = inhibition) at 10uM": -72.8},
      {"smiles": "Cc1cc(NC(=O)CSc2nnc(Cn3c(=O)sc4ccccc43)n2-c2ccccc2C)no1", "hERG current change (%, negative = inhibition) at 10uM": 2.54},
      {"smiles": "CCC(=O)N1CCc2cc(S(=O)(=O)NC(C(=O)NCc3ccccc3)C(C)C)ccc21", "note": "(centres unmarked)", "hERG current change (%, negative = inhibition) at 10uM": 13.2},
      {"smiles": "CCCNCc1cc(OCC)c(OCC(=O)Nc2ccccc2)cc1Br", "hERG current change (%, negative = inhibition) at 10uM": -24.7},
      {"smiles": "O=C(CCSc1ccccn1)c1ccccc1", "hERG current change (%, negative = inhibition) at 10uM": 8.82},
      {"smiles": "O=C(O)C(=O)O.O=S(=O)(c1ccc(F)cc1)N1CCN(CC(O)COc2ccccc2F)CC1", "note": "(centres unmarked)", "hERG current change (%, negative = inhibition) at 10uM": -14.5},
      {"smiles": "Cc1cccc(CN2CCN(CC(=O)NCc3ccc(F)cc3)C2=O)c1", "hERG current change (%, negative = inhibition) at 10uM": -13.6},
      {"smiles": "CCCSc1nc2c(cnn2-c2ccc(F)cc2)c(=O)[nH]1", "hERG current change (%, negative = inhibition) at 10uM": 6.84},
      {"smiles": "Cc1ccc(S(=O)(=O)Cn2nnnc2C(CC(C)C)N2CCC(C(N)=O)CC2)cc1", "note": "(centres unmarked)", "hERG current change (%, negative = inhibition) at 10uM": -12.2},
      {"smiles": "O=C(NC1CCN(Cc2ccccc2)C1)c1cc(COc2ccc(F)cc2F)on1", "note": "(centres unmarked)", "hERG current change (%, negative = inhibition) at 10uM": -64.2},
      {"smiles": "COc1cccc(C(=O)C2CCCN(Cc3cn[nH]c3C3CCCCC3)C2)c1", "note": "(centres unmarked)", "hERG current change (%, negative = inhibition) at 10uM": -32.1},
      {"smiles": "Cc1ccc(NC(=O)c2ccccc2N2C(=O)C3C4C=CC(C5CC45)C3C2=O)cc1C", "note": "(centres unmarked)", "hERG current change (%, negative = inhibition) at 10uM": 2.91}
    ]}
  ]
}
